What all share (details): mRNA level, 48 h; actives raise or lower the signal
Read-out in one assay: BCL2L11 (gene 10018)
Description: LTEA_HepaRG_BCL2L11: Life Technologies and Expression Analysis (LTEA) Assay for Bcl-2 (BCL2L11) gene using HepaRG (AID 2283473). The method in brief:
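HepaRG, 48 h exposure, 8-pt half-log series from 100 uM in 0.5% DMSO, duplicates; qRT-PCR (Fluidigm TaqMan) for BCL2L11, housekeeping-normalized; bidirectional curve fit relative to DMSO baseline.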

Read-out in assay [1]: Apolipoprotein A-V (APOA5) gene, APOA5 (gene 116519)
The assay can be described thus: LTEA_HepaRG_APOA5: Life Technologies and Expression Analysis (LTEA) Assay for Apolipoprotein A-V (APOA5) gene using HepaRG (AID 2283474). The method, boiled down: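 HepaRG, 48 h chemical exposure in serum-free induction medium, 8-pt half-log series (top 100 uM), 0.5% DMSO vehicle, duplicates. Readout: APOA5 mRNA by qRT-PCR, housekeeping-normalized; bidirectional fit vs DMSO baseline.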

Read-out in assay [2]: Apoptosis regulator Bcl-2 (Homo sapiens) (UniProt P10415)
The assay can be described thus: LTEA_HepaRG_BCL2: Life Technologies and Expression Analysis (LTEA) Assay for Bcl-2 gene using HepaRG (AID 2283475). The method in brief:
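qRT-PCR of BCL2 transcript, normalized to three housekeeping genes (ACTB, GAPDH, POLR2A), after 48 h chemical exposure of HepaRG cells; concentrations top 100 uM with half-log dilutions, 0.5% DMSO vehicle, duplicates; changes up or down fitted relative to vehicle.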

Read-out in assay [3]: Bcl-2 (BID) gene, BID (gene 637)
The assay can be described thus: LTEA_HepaRG_BID: Life Technologies and Expression Analysis (LTEA) Assay for Bcl-2 (BID) gene using HepaRG (AID 2283476). The method in brief:
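Duplicate 48 h treatments of HepaRG cells in serum-free induction medium spanned 100 uM downward in half-log steps, 0.5% DMSO. Transcript change quantified by qRT-PCR against three housekeeping genes, fitted up or down versus DMSO.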

Read-out in the next assay: Caspase-3 (Homo sapiens) (UniProt P42574)
Description: LTEA_HepaRG_CASP3: Life Technologies and Expression Analysis (LTEA) Assay for cysteine-aspartic acid protease (CASP3) using HepaRG (AID 2283477). The method in brief: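 HepaRG, 48 h exposure, 8 conc. (top 100 uM, half-log steps, duplicate), 0.5% DMSO vehicle; qRT-PCR of CASP3 transcript, housekeeping-normalised (ACTB/GAPDH/POLR2A); bidirectional curve fit vs DMSO baseline.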

Read-out in assay [4]: Cytochrome P450 (CYP24A1), CYP24A1 (gene 1591)
Description: LTEA_HepaRG_CYP24A1: Life Technologies and Expression Analysis (LTEA) Assay for Cytochrome P450 (CYP24A1) using HepaRG (AID 2283478). The method in brief:
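qRT-PCR read-out: CYP24A1 transcript levels normalized to three housekeeping genes, bidirectional curve fits against 0.5% DMSO baseline. Human HepaRG cells treated 48 h with chemicals at eight concentrations from 100 uM in half-log steps.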

Read-out in assay [5]: Cytochrome P450 (CYP1A2), CYP1A2 (gene 1544)
Description: LTEA_HepaRG_CYP1A2: Life Technologies and Expression Analysis (LTEA) Assay for Cytochrome P450 (CYP1A2) using HepaRG (AID 2283479). The method in brief: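 HepaRG, 48 h exposure, top 100 uM, half-log 8-pt, 0.5% DMSO vehicle, duplicates. Readout: TaqMan qRT-PCR of CYP1A2 mRNA, housekeeping-normalized (ACTB/GAPDH/POLR2A). Gain/loss fit relative to DMSO baseline.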

Read-out in assay [6]: cysteine-aspartic acid protease (CASP8), CASP8 (gene 841)
Description: LTEA_HepaRG_CASP8: Life Technologies and Expression Analysis (LTEA) Assay for cysteine-aspartic acid protease (CASP8) using HepaRG (AID 2283480). The method in brief:
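Concentration-response in duplicate up to 100 uM (half-log steps, 0.5% DMSO) on differentiated HepaRG cultures for 48 h. Expression change of CASP8 mRNA is determined by TaqMan qRT-PCR with housekeeping-gene normalization.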

Read-out in assay [7]: Cytochrome P450 (CYP2B6), CYP2B6 (gene 1555)
Description: LTEA_HepaRG_CYP2B6: Life Technologies and Expression Analysis (LTEA) Assay for Cytochrome P450 (CYP2B6) using HepaRG (AID 2283481). The method, boiled down:
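Read-out is CYP2B6 mRNA by TaqMan qRT-PCR, normalized to three housekeeping genes and fitted bidirectionally against 0.5% DMSO baseline. Human HepaRG cells received test chemicals for 48 h, top concentration 100 uM, half-log dilutions.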

Read-out in assay [8]: Cytochrome P450 2C19 (Homo sapiens) (UniProt P33261)
Description: LTEA_HepaRG_CYP2C19: Life Technologies and Expression Analysis (LTEA) Assay for CYP2C19 using HepaRG (AID 2283482). The method, boiled down:
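HepaRG, 48 h chemical exposure, 8-pt half-log series from 100 uM in 0.5% DMSO, duplicates. Readout: CYP2C19 mRNA by TaqMan qRT-PCR, housekeeping-normalized. Bidirectional fit vs DMSO baseline; phenobarbital 1mM as induction control.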

Read-out in another assay: CYP2C8 (gene 1558)
The assay can be described thus: LTEA_HepaRG_CYP2C8: Life Technologies and Expression Analysis (LTEA) Assay for CYP2C8 using HepaRG (AID 2283483). The method in brief:
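This is a transcriptional endpoint in HepaRG cultures: 48 h exposure, highest concentration 100 uM. CYP2C8 mRNA is quantified by TaqMan qRT-PCR.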

Read-out in a further assay: CYP2C9 (gene 1559)
The assay can be described thus: LTEA_HepaRG_CYP2C9: Life Technologies and Expression Analysis (LTEA) Assay for CYP2C9 using HepaRG (AID 2283484). The method, boiled down: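 Eight-point concentration-response (highest 100 uM, half-log dilutions) in HepaRG cells for 48 h; CYP2C9 expression by qRT-PCR normalized to ACTB, GAPDH, POLR2A. Bidirectional fit, DMSO baseline.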

Read-out in the next assay: CYP2E1 (gene 1571)
The assay can be described thus: LTEA_HepaRG_CYP2E1: Life Technologies and Expression Analysis (LTEA) Assay for CYP2E1 using HepaRG (AID 2283485). The method in brief:
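CYP2E1 transcript measured by Fluidigm qRT-PCR against three housekeeping genes in human HepaRG cells treated 48 h (top 100 uM, half-log steps, 0.5% DMSO vehicle). Gain or loss fitted relative to DMSO baseline.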

Read-out in another assay: CYP4A11 (gene 1579)
Description: LTEA_HepaRG_CYP4A11: Life Technologies and Expression Analysis (LTEA) Assay for CYP4A11 using HepaRG (AID 2283486). The method, boiled down: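 CYP4A11 transcript levels were quantified by TaqMan qRT-PCR after HepaRG human liver cells were treated for 48 hours with test chemicals (top 100 uM, half-log dilutions, 0.5% DMSO). Gain or loss of signal was fitted relative to DMSO.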

Read-out in assay [9]: Cytochrome P450 3A4 (Homo sapiens) (UniProt P08684)
The assay can be described thus: LTEA_HepaRG_CYP3A4: Life Technologies and Expression Analysis (LTEA) Assay for CYP3A4 using HepaRG (AID 2283487). The method, boiled down: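 Differentiated HepaRG cells in serum-free induction medium exposed in duplicate for 48 h to 8 half-log concentrations up to 100 uM in 0.5% DMSO. CYP3A4 mRNA measured by qRT-PCR normalized to ACTB, GAPDH and POLR2A; bidirectional fit versus DMSO.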

Read-out in assay [10]: DNA damage-inducible transcript 3 (DDIT3), DDIT3 (gene 1649)
Description: LTEA_HepaRG_DDIT3: Life Technologies and Expression Analysis (LTEA) Assay for DNA damage-inducible transcript 3 (DDIT3) using HepaRG (AID 2283488). The method, boiled down:
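DDIT3 transcript was quantified by qRT-PCR with ACTB/GAPDH/POLR2A normalization after 48 h chemical treatment of differentiated HepaRG cells in 0.5% DMSO. Dosing was eight-point, half-log, top 100 uM, duplicate wells. Curves fitted bidirectionally versus DMSO.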

Read-out in assay [11]: Pro-epidermal growth factor (Homo sapiens) (UniProt P01133)
Description: LTEA_HepaRG_EGF: Life Technologies and Expression Analysis (LTEA) Assay for Epidermal growth factor (EGF) using HepaRG (AID 2283489). The method, boiled down:
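qRT-PCR readout of EGF transcript after 48 h chemical exposure of HepaRG cells; eight concentrations from 100 uM down in half-log steps, duplicate wells, 0.5% DMSO vehicle. Bidirectional curve fitting against DMSO baseline.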

Read-out in assay [12]: Early growth response protein 1 (EGR1) transcription factor, EGR1 (gene 1958)
Description: LTEA_HepaRG_EGR1: Life Technologies and Expression Analysis (LTEA) Assay for Early growth response protein 1 (EGR1) transcription factor using HepaRG (AID 2283490). The method in brief: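 EGR1 expression change in human HepaRG after 48 h chemical exposure, assessed by housekeeping-normalized qRT-PCR; concentration-response up to 100 uM, fitted in both directions against DMSO controls.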

Read-out in assay [13]: Ezrin (EZR), EZR (gene 7430)
The assay can be described thus: LTEA_HepaRG_EZR: Life Technologies and Expression Analysis (LTEA) Assay for Ezrin (EZR) using HepaRG (AID 2283491). The method, boiled down: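 Differentiated human HepaRG cells, 48 h after plating, were exposed in serum-free induction medium for 48 hours to eight half-log concentrations up to 100 uM in 0.5% DMSO. EZR mRNA was measured by TaqMan qRT-PCR, normalized to ACTB, GAPDH and POLR2A, and fitted bidirectionally against DMSO.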

Read-out in assay [14]: Cytochrome P450 3A7 (Homo sapiens) (UniProt P24462)
Description: LTEA_HepaRG_CYP3A7: Life Technologies and Expression Analysis (LTEA) Assay for CYP3A7 using HepaRG (AID 2283492). The method in brief:
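CYP3A7 transcript levels were read by TaqMan qRT-PCR on Fluidigm arrays after 48 h chemical exposure of human HepaRG cells, with housekeeping-gene normalisation. Eight half-log concentrations up to 100 uM in 0.5% DMSO were tested in duplicate.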

The structures appear in SMILES notation. Calls of active or inactive are those of the source. The calls were made as follows: active = hit-call score of the fitted dose curve at least 0.9, where 1 is the maximum; inactive = score below 0.9.

The AC50 is the concentration at which the activity in the assay is half-maximal.

Cytochrome P450 2C19 (Homo sapiens), sequence (P33261 whole entry, looked up): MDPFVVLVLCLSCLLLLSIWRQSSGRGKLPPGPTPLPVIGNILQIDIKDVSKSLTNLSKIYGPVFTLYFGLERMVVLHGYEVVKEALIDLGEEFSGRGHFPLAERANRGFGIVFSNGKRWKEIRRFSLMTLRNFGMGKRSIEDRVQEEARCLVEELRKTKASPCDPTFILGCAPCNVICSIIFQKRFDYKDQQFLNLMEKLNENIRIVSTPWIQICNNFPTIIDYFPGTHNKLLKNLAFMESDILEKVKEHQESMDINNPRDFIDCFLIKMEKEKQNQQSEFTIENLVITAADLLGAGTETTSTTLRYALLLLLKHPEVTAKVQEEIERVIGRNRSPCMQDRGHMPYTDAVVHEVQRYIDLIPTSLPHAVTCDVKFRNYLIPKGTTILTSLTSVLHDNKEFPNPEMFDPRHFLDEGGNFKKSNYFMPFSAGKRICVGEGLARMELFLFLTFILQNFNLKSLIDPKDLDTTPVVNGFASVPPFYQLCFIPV
Apoptosis regulator Bcl-2 (Homo sapiens), sequence (P10415 whole entry, looked up): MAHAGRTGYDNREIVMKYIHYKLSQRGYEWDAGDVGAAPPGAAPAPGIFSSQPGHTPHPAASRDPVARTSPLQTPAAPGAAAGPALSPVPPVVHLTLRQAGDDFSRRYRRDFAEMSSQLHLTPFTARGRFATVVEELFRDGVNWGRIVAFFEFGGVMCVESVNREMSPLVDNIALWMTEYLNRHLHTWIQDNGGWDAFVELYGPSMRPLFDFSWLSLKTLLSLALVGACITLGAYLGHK
Caspase-3 (Homo sapiens), sequence (P42574 whole entry, looked up): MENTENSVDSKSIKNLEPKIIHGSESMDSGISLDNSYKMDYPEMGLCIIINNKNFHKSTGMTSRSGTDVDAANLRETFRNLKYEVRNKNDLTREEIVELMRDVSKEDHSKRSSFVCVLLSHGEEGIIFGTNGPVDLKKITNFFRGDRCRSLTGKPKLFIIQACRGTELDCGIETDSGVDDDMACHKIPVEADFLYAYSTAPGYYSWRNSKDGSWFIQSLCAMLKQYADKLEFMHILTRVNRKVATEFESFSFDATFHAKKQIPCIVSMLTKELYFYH
Cytochrome P450 3A7 (Homo sapiens), sequence (P24462 whole entry, looked up): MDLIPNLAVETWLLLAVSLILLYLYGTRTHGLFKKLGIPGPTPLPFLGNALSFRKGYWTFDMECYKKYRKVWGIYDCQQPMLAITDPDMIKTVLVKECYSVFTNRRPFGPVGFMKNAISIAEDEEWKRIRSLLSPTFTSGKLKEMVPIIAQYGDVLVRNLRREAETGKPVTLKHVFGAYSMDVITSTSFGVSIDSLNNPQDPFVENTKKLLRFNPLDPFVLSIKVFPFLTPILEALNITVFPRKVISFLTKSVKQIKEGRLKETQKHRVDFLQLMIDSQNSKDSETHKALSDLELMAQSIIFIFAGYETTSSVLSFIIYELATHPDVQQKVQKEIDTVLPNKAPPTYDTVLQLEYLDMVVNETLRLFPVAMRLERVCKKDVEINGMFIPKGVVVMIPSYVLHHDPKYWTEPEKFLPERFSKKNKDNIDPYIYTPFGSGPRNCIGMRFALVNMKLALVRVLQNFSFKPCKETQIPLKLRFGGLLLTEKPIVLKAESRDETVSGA
Cytochrome P450 3A4 (Homo sapiens), sequence (P08684 whole entry, looked up): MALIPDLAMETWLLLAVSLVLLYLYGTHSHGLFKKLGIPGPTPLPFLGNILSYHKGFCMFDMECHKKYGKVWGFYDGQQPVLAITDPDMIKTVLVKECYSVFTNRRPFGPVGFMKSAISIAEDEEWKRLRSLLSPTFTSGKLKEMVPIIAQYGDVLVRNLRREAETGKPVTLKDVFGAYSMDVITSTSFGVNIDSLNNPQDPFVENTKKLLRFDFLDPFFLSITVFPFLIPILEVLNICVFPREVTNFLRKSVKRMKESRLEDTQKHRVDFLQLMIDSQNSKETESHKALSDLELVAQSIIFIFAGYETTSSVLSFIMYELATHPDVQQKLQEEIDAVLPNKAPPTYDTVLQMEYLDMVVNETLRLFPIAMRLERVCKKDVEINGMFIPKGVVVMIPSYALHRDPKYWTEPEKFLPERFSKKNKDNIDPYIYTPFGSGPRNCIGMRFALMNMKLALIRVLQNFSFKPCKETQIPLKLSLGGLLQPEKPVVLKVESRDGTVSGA

As to `CN(C)C(=O)Nc1ccc(Cl)cc1`, the result (with BCL2L11 (gene 10018); in assay [1]; in [2]; in assay [3]; with Caspase-3 (Homo sapiens); in assay [4]) was inactive. Also, the molecule was classed as inactive (in assay [6]; in [8]; in the assay with CYP2C8 (gene 1558); with CYP2C9 (gene 1559); with CYP4A11 (gene 1579); in assay [9]). Further, the call in assay [10], in [11], in [12], in assay [13] and in [14] was inactive. For the same molecule, the AC50 in assay [5] was 55 µM (active); in [7], 22.5 µM (active); with CYP2E1 (gene 1571), 50 µM (active).

In the case of `CCCCC(CC)COC(=O)c1ccc(C(=O)OCC(CC)CCCC)c(C(=O)OCC(CC)CCCC)c1` (centres undefined), the molecule was called inactive (with BCL2L11 (gene 10018); in assay [1]; in assay [2]; in assay [3]; with Caspase-3 (Homo sapiens); in assay [4]). Besides, the result (in assay [5]; in [6]; in assay [7]; in assay [8]; with CYP2C8 (gene 1558); in the assay with CYP2C9 (gene 1559)) was inactive. For the same molecule, the outcome (with CYP2E1 (gene 1571); with CYP4A11 (gene 1579); in assay [10]; in [11]; in assay [12]; in assay [13]) was inactive. Also, the molecule was called inactive in assay [14].

Take `Nc1ccc(Cc2ccc(N)cc2)cc1`: the call (in the assay with BCL2L11 (gene 10018); in assay [1]; in [2]; in assay [3]; with Caspase-3 (Homo sapiens); in assay [4]) was inactive. The result (in assay [6]; with CYP2C8 (gene 1558); with CYP2E1 (gene 1571); with CYP4A11 (gene 1579); in [9]; in assay [10]) was inactive. The call in [11], in assay [12] and in assay [13] was inactive. The AC50 is 31.3 µM (active) in assay [5]; 11.5 µM (active) in assay [7]; 14.5 µM (active) in assay [8]; 20 µM (active) in the assay with CYP2C9 (gene 1559); 21.4 µM (active) in [14].

For the origin of these results see PubChem BioAssay (EPA / NIEHS).
